Compound activity (PubChem)
FEN1 inhibitor = inhibitors of human flap endonuclease 1 | Recombinant FEN1 flap cleavage, fluorescence, 15 min | Potency, µM (top dose mostly 114 µM), hits mostly inhibitors | actives 0.35% (n = 390,000); further: nearly all actives have a fitted effect of over 65% in size
Target sequence (P39748 whole entry, looked up): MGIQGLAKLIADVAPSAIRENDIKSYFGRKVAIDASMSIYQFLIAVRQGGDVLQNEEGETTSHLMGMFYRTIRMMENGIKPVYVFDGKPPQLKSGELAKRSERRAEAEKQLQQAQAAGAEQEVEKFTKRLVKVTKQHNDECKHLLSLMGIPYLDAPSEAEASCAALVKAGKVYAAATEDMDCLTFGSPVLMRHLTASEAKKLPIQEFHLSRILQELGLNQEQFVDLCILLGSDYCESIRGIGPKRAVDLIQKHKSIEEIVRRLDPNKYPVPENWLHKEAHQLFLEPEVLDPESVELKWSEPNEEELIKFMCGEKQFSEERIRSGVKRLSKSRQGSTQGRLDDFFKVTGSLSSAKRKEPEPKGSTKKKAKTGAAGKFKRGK
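With each library titrated from low to high concentration, compounds met 10 nM FEN1 for 15 min at room temperature before 50 nM substrate was added; readings at 0 and 15 min fed four-parameter Hill curve fits.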
PI5P4K alpha inh = blocks human PI5P4K alpha kinase activity | P48426 | PI5P4Kalpha enzyme, ADP-Glo luminescence, 60 min; active compounds read low | max response, % | actives 1.2% (n = 330,000) | AID 652105; active means max response of -50% or lower; inconclusive means between -30% and -50%; inactive means -30% or higher; further: value at the top dose of about 77 µM
Target sequence (P48426 whole entry, looked up): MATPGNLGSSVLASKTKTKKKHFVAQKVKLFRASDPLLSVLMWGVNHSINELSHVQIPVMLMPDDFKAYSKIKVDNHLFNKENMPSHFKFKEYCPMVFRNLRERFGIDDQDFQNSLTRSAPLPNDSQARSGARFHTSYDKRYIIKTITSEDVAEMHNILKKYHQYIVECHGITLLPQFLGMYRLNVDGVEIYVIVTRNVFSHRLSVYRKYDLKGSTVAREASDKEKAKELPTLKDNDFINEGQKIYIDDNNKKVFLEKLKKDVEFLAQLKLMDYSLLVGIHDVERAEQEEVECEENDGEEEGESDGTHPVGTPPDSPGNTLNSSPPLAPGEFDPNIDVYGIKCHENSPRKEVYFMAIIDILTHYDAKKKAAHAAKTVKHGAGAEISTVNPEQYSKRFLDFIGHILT
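Luminescence from ADP-Glo served as readout of PI5P4Kalpha activity in a qHTS format. Reaction: enzyme, substrate, compound, ATP at 5 microM final, 60 min at RT.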
Pol eta inh-1 = blocks human DNA polymerase eta activity; Potency, µM (doses to about 114 µM), actives largely listed as inhibitors; AID 588591; actives 1.2% (n = 390,000); recombinant Pol eta, fluorescent DNA replication assay
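Pol eta (10 nM) was preincubated with compounds for 15 min at room temperature, after which fluorescent replication substrate (50 nM final) was added to start the reaction. Fluorescence was read kinetically at 0 and 10 min.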
POLB inh = inhibitors of human DNA polymerase beta; Potency, µM (series often up to 114 µM), hits mostly inhibitors; Pol beta primer extension/strand displacement, fluorescence kinetic; AID 485314; actives 1.3% (n = 340,000); P06746
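Pol beta (10 nM) and compounds were preincubated 15 min at room temperature, then 50 nM substrate (final) started primer extension/strand displacement. Reads were taken at 0 and 10 min; concentration-response data were fitted to a four-parameter Hill equation.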
Pol kappa inh-1 = blocks human DNA polymerase kappa activity. Q9UBT6. Potency, µM (titrated, usually from 107 µM), hits mostly inhibitors. AID 588579. actives 0.53% (n = 400,000). purified Pol kappa, fluorescent DNA synthesis assay, 10 min
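Fluorescent qHTS in 1536-well format: enzyme (10 nM) and compound sat 15 min at room temperature before 50 nM substrate (final) was added. Signal taken at 0 and 10 min; no-enzyme buffer wells were negative controls.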
POLI inh = inhibitors of human DNA polymerase iota. Q9UNA4. Pol iota fluorescent replication assay, 10 min. Potency, µM (doses to about 115 µM), usual class: inhibitors. actives 1% (n = 390,000)
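Pol iota at 10 nM preincubated 15 min with compounds at room temperature; reaction started with fluorescent substrate, 50 nM final. Fluorescence read kinetically at 0 and 10 min; buffer-only wells as negative control.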
PGK validate = validation of Trypanosoma brucei phosphoglycerate kinase inhibitors. Potency, µM (highest dose often 57.5 µM), most hits filed as inhibitors. actives 79% (n = 500). shares compounds with Pol kappa inh-1. TbPGK coupled GAPDH assay, Kinase-Glo luminescence; further: nearly all actives have a fitted effect of over 65% in size
Pol iota confirm = Inhibitors of human DNA polymerase iota, confirmation | shares compounds with Pol kappa inh-1 | actives 77% (n = 1,500) | Potency, µM, usual class: inhibitors | Pol iota primer extension, TAMRA/BHQ fluorescence
Pol kappa inh-2 = Pol kappa (human) inhibition, cherry-pick confirmation; AID 720501; Potency, µM, hits mostly inhibitors; purified Pol-kappa, fluorescent strand-displacement substrate; shares compounds with Pol eta inh-1; actives 76% (n = 920)
Pol eta inh-2 = Pol eta (human) inhibition, cherry-pick confirmation; AID 720502; shares compounds with Pol eta inh-1; Potency, µM, usual class: inhibitors; Pol eta primer extension, TAMRA/BHQ fluorescence, 10 min; actives 64% (n = 2,600)
Each line names hits and unclear results; the compound was inactive in the other large screens (follow-up assays come after a bar, where shown); ! = not confirmed by another sample. A selection: hits, their analogues and other compounds. The true share with any hit is near 2.8%. Unless noted, the call rests on the fitted dose curve; in most records, active means well fitted curve in the direction sought with a large enough effect; inconclusive means small, poorly fitted or top-dose-only effect, or another doubt; inactive means no such curve, though single readings can be large; an effect the other way counts as inactive or inconclusive.

Cn1cc(/C=C/c2ccnc3ccccc23)c2ccccc21	FEN1 inhibitor inconclusive (no result: PI5P4K alpha inh, Pol eta inh-1, POLB inh)
CCOC(=O)c1c(C)oc2nc(C)nc(NC(C)c3ccccc3)c12 (stereo unspecified)	none (no result: PI5P4K alpha inh)
Cc1ccc(/C=C/C(=O)O)cc1S(=O)(=O)N1CCc2ccccc2C1	PI5P4K alpha inh inconclusive
CC(OC(=O)Cn1[nH]c(=O)c2ccccc2c1=O)C(=O)Nc1ccc(F)cc1 (stereo unspecified)	none (no result: POLB inh)
O=C(Nc1ccc(Cl)cc1F)C1CCN(S(=O)(=O)c2cccc3nonc23)CC1	none
CCOc1cc(/C=N/Nc2cccc(C(=O)O)c2)ccc1OC(=O)c1ccccc1	POLB inh inconclusive
CCOC(=O)c1c(S(=O)(=O)N2CCCC(C(=O)Nc3cccc(Cl)c3)C2)c(C)n(C)c1C (stereo unspecified)	none (no result: PI5P4K alpha inh)
COc1ccccc1C(CCN(Cc1cccs1)C(C)=O)c1ccco1 (stereo unspecified)	Pol eta inh-1 25.1µM, POLB inh 28.2µM, POLI inh 22.4µM | Pol iota confirm inconclusive | Pol eta inh-2 75.7
Cc1cc(C)c(NC(=O)Cn2c(=O)n(Cc3ccc(C(=O)NCc4ccco4)cc3)c(=O)c3sccc32)c(C)c1	Pol eta inh-1 inconclusive, POLB inh 1.1µM, Pol kappa inh-1 inconclusive, POLI inh inconclusive (no result: PI5P4K alpha inh) | Pol iota confirm 47 | Pol eta inh-2 67
COC1=C(Br)C(=O)c2nc(C)ccc2C1=O	PI5P4K alpha inh -68.0, Pol eta inh-1 14.1µM (no result: FEN1 inhibitor, POLB inh, Pol kappa inh-1, POLI inh) | Pol iota confirm 26.7 | Pol kappa inh-2 18.9 | Pol eta inh-2 30.1
Cc1ccc(C(=O)O)cc1N1C(=O)c2cccc3c([N+](=O)[O-])ccc(c23)C1=O	FEN1 inhibitor inconclusive, PI5P4K alpha inh inconclusive, Pol eta inh-1 10µM, POLB inh 17.8µM, Pol kappa inh-1 39.8µM, POLI inh 15.8µM | Pol iota confirm 26.7 | Pol kappa inh-2 6.7 | Pol eta inh-2 30.1
Cc1cccc2c(=O)cc(CSc3ccccc3NC(=O)c3cccc(Br)c3)[nH]c12	none (no result: PI5P4K alpha inh)
COc1cccc(/C=N/NC(=O)c2cc3cc([N+](=O)[O-])ccc3s2)c1O	FEN1 inhibitor 50µM, Pol eta inh-1 3.5µM, POLB inh 3.5µM, POLI inh 14µM | PGK validate 2.9µM | Pol eta inh-2 48
Cc1cccc2c1-c1sc(C(=O)NCc3ccc(Cl)cc3)cc1CO2	Pol kappa inh-1 inconclusive (no result: PI5P4K alpha inh)
COc1ccc2[nH]c(=O)c(-c3noc(-c4ccccc4)n3)cc2c1	FEN1 inhibitor inconclusive, Pol eta inh-1 inconclusive, POLI inh inconclusive | Pol iota confirm 42.3 | Pol eta inh-2 67.5
CCN(CC)S(=O)(=O)c1cccc(C(=O)N[C@H](C(=O)Nc2nc3ccc(F)cc3s2)C(C)C)c1	none
Cc1cccc(NC(=O)c2sc3nc(-c4cc5ccc(O)cc5oc4=O)[nH]c(=O)c3c2C)c1	Pol eta inh-1 inconclusive, POLB inh inconclusive (no result: PI5P4K alpha inh) | Pol eta inh-2 inconclusive
COc1ccc(N2Cc3cccc(C(=O)Nc4ccc(C)cc4)c3C2=O)cc1	POLB inh 13µM, Pol kappa inh-1 inconclusive, POLI inh 79µM (no result: PI5P4K alpha inh, Pol eta inh-1) | Pol iota confirm inconclusive | Pol kappa inh-2 38 | Pol eta inh-2 inconclusive
O=c1cc(-c2ccc(O)c(O)c2)oc2cc(O)c(C3OC(CO)C(O)C(O)C3O)c(O)c12 (stereo unspecified)	FEN1 inhibitor inconclusive, Pol eta inh-1 3.2µM, POLB inh 4.5µM, Pol kappa inh-1 20µM, POLI inh 10µM | Pol iota confirm 42 | Pol eta inh-2 19
CCOC(=O)Cc1csc(NC(=O)c2cccc(OC)c2)n1	none
COCCN1C(=O)C(=O)/C(=C(/O)c2cccc(OC)c2)C1c1ccco1 (stereo unspecified)	Pol eta inh-1 10µM, POLB inh 31.6µM, Pol kappa inh-1 inconclusive, POLI inh inconclusive | Pol iota confirm inconclusive | Pol eta inh-2 60.1
CCc1nnc(NS(=O)(=O)c2ccc(N/C=C\C(=O)c3ccc4ccccc4c3)cc2)s1	FEN1 inhibitor inconclusive, PI5P4K alpha inh inconclusive, Pol eta inh-1 50µM, POLB inh inconclusive, POLI inh inconclusive | Pol iota confirm inconclusive | Pol eta inh-2 76
C/C=C/C=C/C(=O)[C@@H]1[C@@H]([C@]2(C)OC(=O)C(C)=C2O)[C@H]2/C(=C(O)/C=C/C=C/C)C(=O)[C@]1(C)C(=O)C2(C)O (stereo partly specified)	FEN1 inhibitor inconclusive, PI5P4K alpha inh inconclusive, Pol eta inh-1 2.5µM, Pol kappa inh-1 8.9µM, POLI inh 2.8µM | Pol iota confirm 12 | Pol eta inh-2 4.3
C=CCN1C(=O)/C(=C2/Sc3ccccc3N2CCCS(=O)(=O)O)SC1=S	FEN1 inhibitor inconclusive, PI5P4K alpha inh inconclusive, Pol eta inh-1 3.2µM, POLB inh 45µM, Pol kappa inh-1 inconclusive, POLI inh inconclusive | Pol iota confirm inconclusive | Pol eta inh-2 38
CC(C)(Sc1ccc(CCN(CCCCC2CCCCC2)C(=O)NC2CCCCC2)cc1)C(=O)O	FEN1 inhibitor inconclusive, Pol eta inh-1 89µM, POLB inh inconclusive, Pol kappa inh-1 inconclusive | Pol iota confirm 42 | Pol kappa inh-2 19 | Pol eta inh-2 19
O=C(/C=C/c1ccco1)c1cccnc1	Pol eta inh-1 14µM, Pol kappa inh-1 inconclusive, POLI inh inconclusive | Pol iota confirm 67 | Pol eta inh-2 30
O=C1NC(=Nc2ccccc2)S/C1=C\C=C\c1ccco1	FEN1 inhibitor inconclusive, PI5P4K alpha inh -94, Pol eta inh-1 10µM, POLB inh 2.5µM, Pol kappa inh-1 20µM, POLI inh 11µM | Pol iota confirm 38 | Pol eta inh-2 27
CCCCC/C=C\C/C=C\C/C=C\CCCCC(=O)O	PI5P4K alpha inh -54, Pol eta inh-1 20µM, Pol kappa inh-1 50µM!, POLI inh 40µM (no result: POLB inh) | Pol iota confirm 67 | Pol kappa inh-2 21 | Pol eta inh-2 30
CN1C(=O)C2(c3ccccc31)c1c(oc3ccccc3c1=O)C(=O)N2CCCO (stereo unspecified)	none
CC(C)[C@H](NC(=O)C1CCC(CNC(=O)[C@@H]2CCCN2C(=O)OC(C)(C)C)CC1)C(=O)O (stereo partly specified)	none
C=CCn1c(SCC(=O)c2ccc(O)c(O)c2)nnc1-c1ccc(OC)cc1	PI5P4K alpha inh -51.4, Pol eta inh-1 10µM, Pol kappa inh-1 44.7µM, POLI inh 50.1µM (no result: POLB inh) | Pol iota confirm inconclusive | Pol eta inh-2 inconclusive
O=C(/C=C/Nc1ccccc1C(=O)O)c1cccs1	none
